High-throughput results deposited in PubChem BioAssay by several laboratories.
Only a selection was taken, and hits are over-represented in it overall.
GluA2 TARP mod – GluA2-stargazin AMPA receptor complex modulation; O88602+P19491; HEK293 GluA2+stargazin, membrane potential dye (FDSS), glutamate EC50; hits were called plate by plate, in both directions; 40,000 tested, 3.5% active; calls only at 30 µM; AID 1259245;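 active = any of four per-well response measures lying three or more SD from its plate-wide compound average, in either direction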
GIRK2 act – Activates human GIRK2-containing potassium channels; activation (% efficacy), % for hits at 37.5 µM; P48051; 34,000 tested, under 10 active; HEK293 GIRK2/NPY4 cells, thallium flux fluorescence;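 active = primary screen hit, no activity in plain HEK293 cells, and in GIRK2-only cells above 5% efficacy rising with concentration; inactive = the rest, including fluorescent compounds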;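 also: efficacy is normalized control-subtracted fluorescence 15 s after thallium addition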
* hit, by the source's call; i = inactive; nt = no result given; + = active, no number.

SMILES	GluA2 TARP mod	GIRK2 act
Cc1[nH]c(=O)[nH]c(=O)c1CC(=O)Nc1nc(-c2ccccc2)cs1	i	i
O=C(NCC1(O)CCOCC1)C(=O)Nc1cc2c3c(c1)CCC(=O)N3CCC2	i	i
CCc1nc2ccccc2n1CCOc1ccccc1	i	nt
CCN(Cc1ccccc1)C(=O)C(=O)c1c[nH]c2ccccc12	+	nt
Cc1cc(C)c(C)c(Cn2c(CCCO)nc3ccccc32)c1C	+	i
COc1ccc(C)c2sc(N(CCN3CCOCC3)C(=O)c3ccccc3)nc12	i	nt
Cc1cc(C)c(S(=O)(=O)N2CCN(S(=O)(=O)N3CCCC3)CC2)c(C)c1	i	i
COc1ccc(NC(=O)C(=O)NCC(c2cccs2)N(C)C)c(OC)c1 (centres undefined)	i	i
Cc1ccc(-c2ccc(=O)n(CCCNS(=O)(=O)c3c(C)cc(C)cc3C)n2)cc1	+	i
CCc1ccc(N2C(=O)C3N=NN(Cc4cccc(OC)c4)C3C2=O)cc1 (centres undefined)	i	i
COc1ccc2sc(N(CCN3CCOCC3)C(=O)CSc3ccc(C)cc3)nc2c1	i	i
COc1ccc(Br)c(C(=O)Nc2nnc(Cc3ccc(F)cc3)o2)c1	i	i
CC(=O)Nc1ccc(S(=O)(=O)NCC2CCN(Cc3ccco3)CC2)cc1	i	i
COCC(C)(O)CNC(=O)c1cc2ccccc2o1 (centres undefined)	i	i
Cc1cnc2c(c1SCC(=O)NC1CCCC1)c(=O)n(C)c(=O)n2C	i	i
CCN(C(=O)Cn1cc(-c2ccc(C)cc2)c(N2CCOCC2)n1)c1cccc(C)c1	nt	i
COc1ccc2nc(N(CCN3CCOCC3)C(=O)c3ccc(Cl)s3)sc2c1	+	nt
COc1ccc(S(=O)(=O)N2CCCc3cc(NC(C)=O)ccc32)cc1	i	nt
CC(=O)Nc1ccc(S(=O)(=O)n2nc(C)c(C)c2C)cc1	+	nt
COc1ccc(-n2c(SCc3nc(-c4ccc5c(c4)OCO5)no3)nc3ccsc3c2=O)cc1	i	i
COc1ccc(S(=O)(=O)NCc2ccccc2)cc1N(C)S(C)(=O)=O	i	nt
O=S(=O)(c1ccc(Cl)c(C(F)(F)F)c1)N1CCN(Cc2ccccc2)CC1	i	i
Cc1ccc(S(=O)(=O)Nc2nc(CCC(=O)Nc3cccc(Cl)c3)cs2)cc1	+	i
COc1ccc(-n2nnnc2SC(C)C(=O)Nc2nccs2)cc1 (centres undefined)	+	nt
O=C(CCn1cnc2c(cnn2-c2ccccc2)c1=O)NCc1ccc(Cl)cc1	nt	i
SMILES	GluA2 TARP mod	GIRK2 act
COC(=O)c1ccc2c(=O)n(CCN3CCCCC3)c(=S)[nH]c2c1	i	i
COc1ccc(N2CCn3c2nc2c3c(=O)n(CC(=O)O)c(=O)n2C)cc1	i	nt
Cc1ccc(-c2ccc(SCC(=O)NC3CCCCC3)nn2)c(C)c1	+	i
CCCNC(=O)Cn1nc2c(c1NC(=O)CC1CCCC1)CSC2	+	i
O=C(NCc1ccc(F)cc1)N1CCC(c2nnc(-c3ccc(F)cc3)o2)CC1	i	i
O=C(NC1CCCCC1)N(CCCO)CC(O)Cn1c2ccccc2c2ccccc21 (centres undefined)	i	i
CC(C)(C)n1ncc2c(=O)n(NC(=O)c3cccc([N+](=O)[O-])c3)cnc21	i	i
COc1ccc(OCc2noc(CNC(=O)Nc3ccc(Cl)c(Cl)c3)n2)cc1	i	i
COc1cccc(C(CNC(=O)Cc2cccc3ccccc23)N2CCOCC2)c1 (centres undefined)	i	nt
Cn1c(=O)c(C(=O)NCCc2ccc(S(N)(=O)=O)cc2)cc2cccnc21	i	i
COc1ccc(-c2nnc3ccc(OCCNC(=O)Nc4ccc(Cl)cc4)nn23)cc1	i	i
CSc1ncccc1C(=O)N1CCC(CNC(=O)C2CC(=O)N(c3ccc(C)c(C)c3)C2)CC1 (centres undefined)	i	i
COc1ccc(CCNC(=O)Cn2ncn3nc4c(c3c2=O)CCCC4)cc1OC	nt	i
Cc1ccc2nc(N(CCCN(C)C)C(=O)c3ccnn3C)sc2c1	nt	i
CCOC(=O)C(C)Sc1nnc(N2CCN(c3ccc(F)cc3)CC2)s1 (centres undefined)	i	i
COCCCNC(=O)c1nn(-c2ccc(F)cc2)cc1OC	i	i
Cc1ccc(Cl)cc1N1CCN(C(=O)C2CC(=O)c3ccccc32)CC1 (centres undefined)	+	i
COc1cc(OC)cc(C2=NC3(CCCC3)N=C2SCC(=O)Nc2ccccc2)c1	+	i
COc1ccc(N2C(=O)C3N=NN(CC(=O)Nc4ccc(C)cc4Cl)C3C2=O)cc1OC (centres undefined)	i	nt
COCCNC(=O)Cn1cc(-c2nnc(-c3ccccc3)o2)c2ccccc21	i	i
CC(=O)c1ccc(C(=O)Nc2sc3c(c2-c2nc4ccccc4s2)CCN(C(C)C)C3)cc1	i	nt
CC(c1ccccc1)n1c(N2CCCCCC2)nc2c1c(=O)n(C)c(=O)n2C (centres undefined)	+	i
CN(C)S(=O)(=O)N1CCC(COCc2ccc(Cl)cc2)CC1	+	i
CSc1ccccc1NC(=O)Cn1c(-c2cnccn2)nc2ccccc21	+	i
COc1ccc(NC(=O)CCc2csc3nc(-c4ccc(Cl)cc4)cn23)c(OC)c1	i	i
SMILES	GluA2 TARP mod	GIRK2 act
COCCn1c(=NC(=O)c2cc(C)no2)sc2cc(OC)ccc21	i	i
O=S(=O)(/C=C/c1ccccc1)N1CCC(Cn2ccnc2-c2ccccc2)CC1	i	i
Cc1cc(C)c(NC2=C/C(=N/S(=O)(=O)c3cccs3)c3ccccc3C2=O)c(C)c1	+	nt
CCc1ccccc1NC(=O)N1CCN(c2ccc3nnc(-c4ccco4)n3n2)CC1	+	i
O=C(NCCCn1cccc1)c1ccccc1	+	i
Cc1cc(-c2nnc(NC(=O)c3cccc(S(=O)(=O)C(C)C)c3)o2)nn1C	i	i
COc1ccc2c(=O)c(-c3ccccc3OC)coc2c1	+	i
COc1cc([N+](=O)[O-])ccc1NC(=O)c1ccc(=O)n(Cc2cccc([N+](=O)[O-])c2)c1	+	i
O=C(CNC(=O)c1c[nH]c2ccccc12)NCC1CCCO1 (centres undefined)	i	i
Cc1ccc(NC(=O)CCN2C(=O)c3ccccc3S2(=O)=O)cc1	i	i
O=C(CCn1c(=O)sc2ccccc21)NCCCN1CCOCC1	i	i
Cc1onc(-c2ccccc2Cl)c1C(=O)N1CCC(c2ccsc2)CC1	+	i
COCC(=O)N1CCCc2ccc(NC(=O)Nc3ccc4c(c3)OCO4)cc21	nt	i
COc1ccccc1CNC(=O)CCc1csc(NC(=O)c2ccc(F)cc2)n1	i	i
Cn1c(=O)c2cc(C(=O)N3CCCC3)sc2n(C)c1=O	+	i
CC(C)OC(=O)C1(C(=O)OC(C)C)CC(CO)(CO)C1	i	nt
COc1cc(NS(=O)(=O)c2ccc(F)cc2)ccc1N1CCCCC1=O	i	i
OCc1nc2ccccc2n1Cc1c(F)cccc1Cl	i	nt
CC(O)(CNS(=O)(=O)c1ccc(Cl)s1)c1ccc(-c2ccccc2)cc1 (centres undefined)	i	i
CCn1c(SCc2nc(-c3ccc(OC)c(OC)c3)no2)nc2ccccc2c1=O	+	nt
O=S(=O)(NCC(O)(c1ccco1)C1CC1)c1ccc(F)c(Cl)c1 (centres undefined)	+	i
CSc1ccccc1NC(=O)C(=O)NCCc1ccc(Cl)cc1	+	i
